Results as given in the OligoGym collection.

What follows are sequences tested against WFIKKN1 (assay: pooled miR-30 sensor sort-seq; sequence = guide strand). Details: shRNA.
Note: reference of the scale not given here.

**Q.** How did the sensor-assay potency score (higher = more potent) turn out when TCGGCGTCCATATAGCAGCGGT was run?
**A.** -1.4

**Q.** For TGATGCAGCACTTCTCAGCAGC, which sensor-assay potency score (higher = more potent) is on record?
**A.** -0.485

**Q.** With TTGCCATACATCTGATCAGGGC as the sequence, how does the sensor-assay potency score (higher = more potent) read?
**A.** -0.931

**Q.** TCATCCTTGAGCACGTCCTCGA was tested. Which sensor-assay potency score (higher = more potent) did it give?
**A.** -0.412

**Q.** TCGTAGGTCTCAAAGCCGCGGG was tested. Which sensor-assay potency score (higher = more potent) did it give?
**A.** -1.25

**Q.** Which sensor-assay potency score (higher = more potent) does the source give for AAGAACTTGAGGCCCATCTTGT here?
**A.** -0.385

**Q.** With TTCTTGACGCGCTTCTCGCTGG as the sequence, how does the sensor-assay potency score (higher = more potent) read?
**A.** -0.797

What follows are sequences tested against WIZ in the same assay as above. Details: shRNA.

**Q.** Which sensor-assay potency score (higher = more potent) does the source give for TCTTCTTGAGGATCTCTCGCAG here?
**A.** -0.0721

**Q.** TTCTTCTTGAGGATCTCTCGCA was tested. Which sensor-assay potency score (higher = more potent) did it give?
**A.** -0.31

**Q.** For TTGGCCTTGACCTCTGCTGGGA, which sensor-assay potency score (higher = more potent) is on record?
**A.** -0.479

**Q.** Which sensor-assay potency score (higher = more potent) does the source give for TTGAGGATCTCTCGCAGTGTGT here?
**A.** -1.29

**Q.** Which sensor-assay potency score (higher = more potent) does the source give for TATTTGTTCAGGCTTCAGCTTC here?
**A.** -1.07

**Q.** With TTCAAATTTGTTGATGTTCTGC as the sequence, how does the sensor-assay potency score (higher = more potent) read?
**A.** 0.0401

**Q.** With TTCTCGAAGAACTCGCCGCAGA as the sequence, how does the sensor-assay potency score (higher = more potent) read?
**A.** -0.9

**Q.** With TTGACAAGTGATGTCTGGGGGG as the sequence, how does the sensor-assay potency score (higher = more potent) read?
**A.** -0.32

**Q.** Which sensor-assay potency score (higher = more potent) does the source give for TTTGGAGAAGTTCATCTCCAGG here?
**A.** -1.49

**Q.** For TTTGTTGATGTTCTGCCGCTGG, which sensor-assay potency score (higher = more potent) is on record?
**A.** -0.379

**Q.** With AATTCCACCTCACAGAACCTGC as the sequence, how does the sensor-assay potency score (higher = more potent) read?
**A.** -1.06

**Q.** How did the sensor-assay potency score (higher = more potent) turn out when TTCTGCTGTAGGTCATTGGTGT was run?
**A.** -0.0622

What follows are sequences tested against WNK4 in the same assay as above. Details: shRNA.

**Q.** For TTCTGTAGTGTCTGTAGTGTTT, which sensor-assay potency score (higher = more potent) is on record?
**A.** -0.833

**Q.** TTTTCCTCGTACATCTCGGGGG was tested. Which sensor-assay potency score (higher = more potent) did it give?
**A.** 0.127

**Q.** How did the sensor-assay potency score (higher = more potent) turn out when TTTTCTGTAGTGTCTGTAGTGT was run?
**A.** 0.147

**Q.** How did the sensor-assay potency score (higher = more potent) turn out when TACACCGTCTTGAAGGAGCCAC was run?
**A.** -0.497

**Q.** Which sensor-assay potency score (higher = more potent) does the source give for TTGTTGATCAGAAAGCATCAGA here?
**A.** -0.592

**Q.** With TAGTTCATCCACACTGGGCTGG as the sequence, how does the sensor-assay potency score (higher = more potent) read?
**A.** -0.183

**Q.** How did the sensor-assay potency score (higher = more potent) turn out when ATTGTCGCACTTGAGATCCCGG was run?
**A.** -0.626

**Q.** TCAAACTTGAGGTATCGGCCAT was tested. Which sensor-assay potency score (higher = more potent) did it give?
**A.** -0.186

**Q.** With TTTCCTCGTACATCTCGGGGGC as the sequence, how does the sensor-assay potency score (higher = more potent) read?
**A.** -0.103

**Q.** With TTGAGGTATCGGCCATCGGGGG as the sequence, how does the sensor-assay potency score (higher = more potent) read?
**A.** -1.54

**Q.** How did the sensor-assay potency score (higher = more potent) turn out when TTTCTGTAGTGTCTGTAGTGTT was run?
**A.** -0.643

**Q.** For TACTTTTCCTCGTACATCTCGG, which sensor-assay potency score (higher = more potent) is on record?
**A.** -0.00694

Each sequence was assayed against WNT16 in the same assay as above. Details: shRNA.

**Q.** Which sensor-assay potency score (higher = more potent) does the source give for TTAACTTTTCAACATCTTCTAT here?
**A.** -0.546

**Q.** Which sensor-assay potency score (higher = more potent) does the source give for TTTCTTATCTTCTACACAGTAG here?
**A.** -0.455

**Q.** Which sensor-assay potency score (higher = more potent) does the source give for TTCTTTGTCACTAAACATCTGT here?
**A.** -0.0723

**Q.** TCTACTGACATCAACTTGGCGA was tested. Which sensor-assay potency score (higher = more potent) did it give?
**A.** -0.481

**Q.** Which sensor-assay potency score (higher = more potent) does the source give for AAATCTAGGAACTTTCTGCTGA here?
**A.** 0.396

**Q.** With TTCTTTACAAAACACTGTCTTT as the sequence, how does the sensor-assay potency score (higher = more potent) read?
**A.** -0.946

**Q.** With TTTACATTAAAATACATCCTTA as the sequence, how does the sensor-assay potency score (higher = more potent) read?
**A.** -0.353

**Q.** How did the sensor-assay potency score (higher = more potent) turn out when TAACTTTTCAACATCTTCTATC was run?
**A.** -0.48

**Q.** With TAACAGTTGAAACTGATCTGTG as the sequence, how does the sensor-assay potency score (higher = more potent) read?
**A.** 0.0469
